Structures are written as SMILES. This is part of a sample that, as a whole, favours compounds with a hit. Of some 83,000 tested, about 20% had one in any assay.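 Values shown are percent growth following 48 h exposure of cells in 96-well plates to a single concentration of compound; below 10 was considered active.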 Unmarked numbers belong to inactive results. Active and inactive are the calls of the source.

Among the test systems are NCI-H23 lung; NCI-H226 lung; NCI-H322M lung; HOP-62 NSCLC; NCI-H460 lung; HOP-92 NSCLC; NCI-H522 lung; A549/ATCC NSCLC; 786-0 renal; COLO 205 colon.
What all share (assay): NCI-60 one-dose screen, 48 h (100 = growth as untreated, 0 = no growth, -100 = all killed)
Common to all, as to settings: 10 µM unless noted

Take `CCN(C(=O)Nc1cccc2ccccc12)c1ccccc1`: the growth was 98.3% with NCI-H23 lung; 98.1% with NCI-H226 lung; 102% in the experiment on NCI-H322M lung; 93.6% with HOP-62 NSCLC; 115% in the experiment on NCI-H460 lung; 96.3% with HOP-92 NSCLC. Besides, the growth in the experiment on NCI-H522 lung was 100%; with A549/ATCC NSCLC, 98.7%; in the experiment on 786-0 renal, 106%; in the experiment on COLO 205 colon, 105%.
Take `CCCc1n(Cc2ccc3ccccc3n2)cc[n+]1Cc1ccc2ccccc2c1`: the growth with NCI-H23 lung was -11.6% (active); in the experiment on NCI-H226 lung it was 12.3%; with NCI-H322M lung, 25.7%; with HOP-62 NSCLC, 8.38% (active); in the experiment with NCI-H460 lung, 7.73% (active); in the experiment on HOP-92 NSCLC, -18.6% (active). The growth was -0.784% (active) with NCI-H522 lung, 39.1% in the experiment with A549/ATCC NSCLC, 34.7% in the experiment on 786-0 renal and -50% (active) in the experiment on COLO 205 colon.
Consider `COc1cc(C2C=C(C)N=C3SC=NN32)cc(OC)c1OC` (stereo not given), for which the growth with NCI-H23 lung was 100%; in the experiment on NCI-H226 lung it was 108%; in the experiment on NCI-H322M lung, 112%; in the experiment with HOP-62 NSCLC it was 102%; in the experiment with NCI-H460 lung it was 108%; with HOP-92 NSCLC it was 91.4%. The growth in the experiment on NCI-H522 lung was 104%; in the experiment with A549/ATCC NSCLC, 101%; with 786-0 renal it was 112%; with COLO 205 colon it was 115%.
Consider `C#CC[C@@H]1C[C@]2(C)[C@H]3CC=C4[C@H]5[C@@H](C)[C@H](C)CC[C@]5(C(=O)NCCCCN)CC[C@@]4(C)[C@]3(C)CC[C@H]2C(C)(C)[C@H]1OC(C)=O`, for which the growth in the experiment on NCI-H23 lung was 94.8%; in the experiment with NCI-H226 lung, 87.1%; with NCI-H322M lung, 92.4%; with HOP-62 NSCLC, 89.2%; in the experiment on NCI-H460 lung it was 1.45% (active); with HOP-92 NSCLC it was 44.1%. The growth in the experiment on NCI-H522 lung is 81.7%; in the experiment on A549/ATCC NSCLC, 72.6%; in the experiment on 786-0 renal it was 79.9%; in the experiment with COLO 205 colon, 6.68% (active).
Consider `O=C(OCc1ccc2c(Cl)cc(Cl)c(O)c2n1)c1cc2ccccc2[nH]1`, for which the growth is -54.4% (active) with NCI-H23 lung; -73.7% (active) in the experiment with NCI-H226 lung; 8.26% (active) with NCI-H322M lung; -35.1% (active) in the experiment with HOP-62 NSCLC; -75% (active) in the experiment with NCI-H460 lung; -77.3% (active) with HOP-92 NSCLC. The growth in the experiment with NCI-H522 lung is -73.8% (active); in the experiment with A549/ATCC NSCLC it was -54.2% (active); with 786-0 renal it was -78.6% (active); with COLO 205 colon, -87.1% (active).
With `CC(=O)c1nn(-c2ccccc2)/c(=N\N=C\c2coc3ccc(F)cc3c2=O)s1`, the growth in the experiment on NCI-H23 lung was 96.8%; in the experiment with NCI-H226 lung, 86%; with NCI-H322M lung it was 104%; with HOP-62 NSCLC, 85.6%; with NCI-H460 lung it was 102%; with HOP-92 NSCLC it was 90.6%. The growth in the experiment with NCI-H522 lung was 101%; in the experiment on A549/ATCC NSCLC, 109%; in the experiment with 786-0 renal, 110%; in the experiment on COLO 205 colon, 111%.
On to `CCCCCNCCCCCNc1cc(OC)cc2cccnc12`, for which the growth was 90.7% in the experiment with NCI-H23 lung; 94% in the experiment on NCI-H226 lung; 89.4% in the experiment with NCI-H322M lung; 79.1% with HOP-62 NSCLC; 95.9% in the experiment on NCI-H460 lung; 9.38% (active) in the experiment on HOP-92 NSCLC. Further, the growth with NCI-H522 lung is 89.6%; in the experiment on A549/ATCC NSCLC, 96.1%; with 786-0 renal, 83.1%; in the experiment with COLO 205 colon it was 63.6%.
For `CCN(CC)CCC(CNc1ccnc2cc(Cl)ccc12)c1ccc(O)cc1` (stereo not given), the growth in the experiment with NCI-H23 lung was 91.3%; in the experiment on NCI-H226 lung, 102%; with NCI-H322M lung, 72.7%; in the experiment with HOP-62 NSCLC it was 87.4%; in the experiment with NCI-H460 lung it was 54.2%; in the experiment with HOP-92 NSCLC, 53.3%. Besides, the growth in the experiment on NCI-H522 lung is 97.9%; in the experiment on A549/ATCC NSCLC it was 97.8%; in the experiment with 786-0 renal, 92.3%; in the experiment on COLO 205 colon, 71.5%.
Regarding `O=C1/C(=C\c2cccn2C(=O)c2ccccc2)c2ccccc2N1c1c(Cl)cccc1Cl`, the growth in the experiment with NCI-H23 lung is 75.3%; with NCI-H226 lung, 70.1%; in the experiment on NCI-H322M lung, 93.7%; in the experiment on HOP-62 NSCLC, 99.3%; with NCI-H460 lung it was 94.8%; in the experiment on HOP-92 NSCLC it was 81.5%. Further, the growth is 70.5% in the experiment with NCI-H522 lung, 77.3% in the experiment with A549/ATCC NSCLC, 94% in the experiment with 786-0 renal and 98% in the experiment with COLO 205 colon.
With `Oc1[nH]c2ccc(Cl)cc2c1/C=c1/ccc2c(c1)N=C(c1ccc(F)cc1)N=2`, the growth with NCI-H23 lung was 74.5%; with NCI-H226 lung, 89.9%; with NCI-H322M lung, 84.1%; with HOP-62 NSCLC it was 74.5%; in the experiment on NCI-H460 lung, 74.2%; in the experiment with HOP-92 NSCLC it was 34.2%. The growth in the experiment with NCI-H522 lung was 80.7%; with A549/ATCC NSCLC it was 71.4%; with 786-0 renal, 76%; with COLO 205 colon, 97.6%.
Consider `COc1cc(C)cc2oc3oc(=O)c(-c4csc(-c5cc6ccccc6oc5=O)n4)cc3c(=O)c12`, for which the growth in the experiment with NCI-H23 lung was 101%; in the experiment with NCI-H226 lung, 102%; in the experiment on NCI-H322M lung, 105%; in the experiment with HOP-62 NSCLC it was 103%; with NCI-H460 lung, 106%; in the experiment on HOP-92 NSCLC it was 105%. The growth with NCI-H522 lung is 103%; with A549/ATCC NSCLC, 114%; with 786-0 renal it was 106%; with COLO 205 colon it was 119%.
With `Nc1c(C(=O)Nc2cccc(Cl)c2)sc2ncc(Br)cc12`, the growth was 79.5% with NCI-H23 lung; 83.5% in the experiment with NCI-H226 lung; 59.4% with NCI-H322M lung; 75.4% in the experiment on HOP-62 NSCLC; 28.8% in the experiment with NCI-H460 lung; 78.5% in the experiment on HOP-92 NSCLC. For the same compound, the growth in the experiment on NCI-H522 lung is 65.2%; in the experiment on A549/ATCC NSCLC, 34.6%; in the experiment on 786-0 renal, 76.1%; in the experiment on COLO 205 colon, 85.1%.
Turning to `COc1c(B(O)O)cccc1-c1nc2ccc3[nH]ncc3c2c2c1CCCC2`, the growth in the experiment on NCI-H23 lung is 15.5%; with NCI-H226 lung, -10.6% (active); with NCI-H322M lung, 16%; with HOP-62 NSCLC, 7.22% (active); in the experiment on NCI-H460 lung, 8.49% (active); with HOP-92 NSCLC, 32.8%. For the same compound, the growth in the experiment on NCI-H522 lung is 15.1%; in the experiment with A549/ATCC NSCLC, 8.01% (active); with 786-0 renal it was 25.9%; with COLO 205 colon it was 4.2% (active).
As to `CC(CN1CCN(CCOCCO)CC1)CN1c2ccccc2Sc2ccc(Cl)cc21` (stereo not given), the growth with NCI-H23 lung is 72.7%; in the experiment with NCI-H226 lung, 83.5%; in the experiment with NCI-H322M lung it was 88.2%; with HOP-62 NSCLC, 107%; in the experiment on NCI-H460 lung, 50.2%; in the experiment with HOP-92 NSCLC, -3.33% (active). In addition, the growth with NCI-H522 lung was 33.3%; in the experiment with A549/ATCC NSCLC it was 75.1%; with 786-0 renal, 65.5%; in the experiment with COLO 205 colon it was -79.9% (active).
